GBA mod = Glucocerebrosidase; Lysosomal acid glucosylceramidase (Homo sapiens), P04062; purified enzyme, resorufin glucoside fluorescence (screen aimed at inhibitors), 20 min; Potency, µM; 48,000 tested, 1.1% active; in the data active means potency below about 15 µM; inconclusive means mostly about 16 µM to 33 µM;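 further: the screen sought inhibitors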
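Compounds titrated against 0.2 nM normal enzyme, 30 uM resorufin beta-D-glucopyranoside substrate, citrate/phosphate buffer with taurocholate and tween-20, pH 5.9. Reaction ran 20 min at room temperature; fluorescence (Ex 548/Em 600) gave AC50.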
FLuc inh = qHTS Assay for Inhibitors of Firefly Luciferase; 72,000 tested, 2.2% active; AID 411, 2009; Potency, µM (top dose mostly 57.1 µM), most hits filed as inhibitors; purified firefly luciferase, luminescence, 8 min; Luciferin 4-monooxygenase (Photinus pyralis), P08659; active means well fitted inhibition curve with a large enough effect; inconclusive means small, poorly fitted or top-dose-only effect; further: nearly all actives have a fitted effect of over 40% in size
Target sequence (P08659 whole entry, looked up): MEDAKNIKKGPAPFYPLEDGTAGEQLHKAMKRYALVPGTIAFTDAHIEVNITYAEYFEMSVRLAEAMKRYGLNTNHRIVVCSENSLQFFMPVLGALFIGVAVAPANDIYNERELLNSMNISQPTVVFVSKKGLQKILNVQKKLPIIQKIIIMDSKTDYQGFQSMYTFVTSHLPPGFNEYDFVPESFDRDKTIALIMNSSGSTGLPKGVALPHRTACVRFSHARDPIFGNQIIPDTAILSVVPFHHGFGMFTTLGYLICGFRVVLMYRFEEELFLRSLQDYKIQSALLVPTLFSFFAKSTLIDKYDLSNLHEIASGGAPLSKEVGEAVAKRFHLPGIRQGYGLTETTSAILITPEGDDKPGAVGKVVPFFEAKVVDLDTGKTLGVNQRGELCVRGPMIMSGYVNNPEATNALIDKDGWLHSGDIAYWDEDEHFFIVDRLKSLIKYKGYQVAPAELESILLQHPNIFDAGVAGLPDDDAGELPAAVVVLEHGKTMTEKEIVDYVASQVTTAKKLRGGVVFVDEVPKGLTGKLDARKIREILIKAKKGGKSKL
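Luminescence read-out after 8 min at room temperature; enzyme reaction used luciferin plus 10 uM ATP (linear range) in imidazole buffer pH 7.2 with KCl, MgCl2, Tween 20 and BSA. Each sample was run as a titration.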
PK Bst = Pyruvate Kinase; Potency, µM; purified pyruvate kinase, luminescence ATP production; ribose 5-phosphate activator present at AC10; 51,000 tested, 1.2% active; in the data active means potency below about 11 µM; inconclusive means mostly about 12 µM to 25 µM;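 the screen sought inhibitors and activators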
A number is an active result; . = inactive; ? = inconclusive; / = not tested or not shown; [ ] = another dose, or the depositor's remark. Rows were chosen to be rich in hits. Some 3.4% of all compounds tested hit in one or more screens of this group.

SMILES	GBA mod	FLuc inh	PK Bst
CC(=O)c1sc2nc(-c3cccs3)cc(C(F)(F)F)c2c1N	13.5	.	.
Cc1c(C(=O)N2CCOCC2)sc2nc(-c3ccccc3)cn12	.	.	/
COc1ccccc1OCc1ccc(C(=O)Nc2ccncc2)o1	13	.	.
Cc1nc2cnc(N3CCN(C)CC3)nc2n(Cc2ccc(F)cc2)c1=O	/	.[11.4 µM]	/
CCc1nnc(NC(=O)C2CCN(S(=O)(=O)Cc3ccccc3)CC2)s1	4.3	.	.
COCn1c(-c2ccc(OC)c(OC)c2)nc2ccccc21	/	16µM	/
CN(C)c1ccc(/C=c2\sc3n(c2=O)CCCN=3)cc1	.	2.5µM	2.7
Cc1cc(C(=O)OCC(=O)N2CCN(C(=O)c3ccco3)CC2)c(C)n1-c1ccc(F)cc1	.	.	.
N#Cc1nc(-c2ccc(OCc3ccccc3)cc2)oc1N1CCC(C(N)=O)CC1	.	.	4.87
CNS(=O)(=O)c1ccccc1C(=N)c1ccccc1	/	.[11.4 µM]	/
Cc1ccc2c(CC(=O)OCc3csc(C)n3)coc2c1	.	.	.
CCCN1Cc2cccc(C(=O)Nc3ccc(CN4CCCC4)cc3)c2C1=O	.	20µM	.
COc1ccc(CNc2ncncc2-c2c(C)noc2C)c(OC)c1	/	.[2.29 µM]	/
COc1ccc(CCCc2nnc(SCC(=O)Nc3ncc(C)s3)o2)cc1	?	16µM	.
Cc1cc(C(=O)NC(C)c2ccc3c(c2)OCO3)cs1 (stereo not drawn)	.	.	.
CCOC(=O)c1c(C)[nH]c(C(=O)COC(=O)c2ccc(F)c(S(=O)(=O)N3CCOCC3)c2)c1C	.	.	.
COc1ccc(-n2ncc3c(Nc4cccc(C)c4)ncnc32)cc1	/	.	.
Cn1c(=O)[nH]c(=O)c2c1nc(N1CCCCCC1)n2CCN1CCCCCC1	11	.	.
O=S(=O)(Nc1cccc(-c2cn3ccsc3n2)c1)c1ccc(F)cc1	/	.	.
Cc1ccc(-c2nc3cc(N)ccc3o2)cc1	/	2.5µM	/
CN(Cc1ccco1)c1cc(-c2cccc(NS(C)(=O)=O)c2)ncn1	/	.[2.29 µM]	/
O=C1C2C(C(=O)N1c1ccncc1)C1C=CC2C12CC2 (stereo not drawn)	.	.	.
CCCNc1ncnc2c1cnn2-c1ccc(OC)cc1	/	7.94µM	?
O=C(Nc1cccnc1)Nc1ccc(F)c(Cl)c1	?	20µM	/
Cc1cccc(NC(=O)CN2CCN(CC(=O)Nc3cccc(C)c3)CC2)c1	/	.	/
SMILES	GBA mod	FLuc inh	PK Bst
Cc1cc(=O)[nH]c2cc3oc4ccccc4c3cc12	/	.[11.4 µM]	/
CCc1ccc(OC(=O)c2ccn(CC)n2)cc1	.	12.6µM	?
Cc1ccc(N2C(=O)C3C(C2=O)C2C=CC3C23CC3)cc1 (stereo not drawn)	/	13µM	/
Cc1cc(C)c2c(=O)n(CC(=O)NCCCN3CCOCC3)sc2n1	/	12.6µM	/
CC(=Nc1ccc(O)cc1)c1sc2ccccc2c1O	.	7.9µM	?
CC1CN(S(=O)(=O)c2ccc(NC(=O)c3cc(-c4ccccc4O)n[nH]3)cc2)CC(C)O1 (stereo not drawn)	7.64	.	.
Cc1cc(/C=N/n2cnnc2)c(C)n1-c1ccc(OCc2ccccc2F)cc1	/	.	/
CC1CC1C(=O)OCC(=O)NCc1ccccc1Cl (stereo not drawn)	.	.	.
COc1ncc2nc(C)c(=O)n(C3CC3)c2n1	/	.[11.4 µM]	/
C=CCN1C(=NC(=O)CCCC(=O)O)SC2CS(=O)(=O)CC21 (stereo not drawn)	.	.	.
N#Cc1c(/N=C/N2CCOCC2)sc2c1CCCCC2	/	12.6µM	/
COCCNc1ncnc2ccc(-c3cccc(OC)c3)cc12	/	.[2.29 µM]	/
N#Cc1c(/N=C/c2cccs2)sc2c1CCCCC2	.	2µM	1.14
CN(C)S(=O)(=O)c1ccc(C(=O)Nc2ccccc2C(=O)O)cc1	.	?	.
COc1ccc2cc(C(=O)NCc3ccco3)c(=Nc3ccc(C(=O)O)cc3)oc2c1	.	.	/
CCOC(=O)c1ccccc1NC(=O)c1c(O)c2ccccc2n(CC)c1=O	/	.	.
O=C(Nc1ccc(-c2cn3ccsc3n2)cc1)C1CC1	.	6.31µM	4.93
CCOC(=O)c1cccc(NC(=O)c2cc3sccc3n2C)c1	.	?	/
CC(C)[C@H](Nc1ncnc2nc[nH]c12)C(=O)O	/	.[11.4 µM]	/
C#CCCCO/N=C1/C[C@@H](O)[C@@H](O)[C@@H]2[C@@H]3C(=O)N(Cc4ccc5c(c4)OCO5)C(=O)[C@H]3CC[C@H]12	/	.[11.4 µM]	/
O=C(O)[C@H]([C@H]1NCCS1)N1Cc2ccccc2C1	/	.[11.4 µM]	/
COc1ccccc1-c1cc(-c2cc(Cl)ccc2O)n[nH]1	/	.	.
Cc1ccc(C)c(N2CCN(C(=O)c3ccc(NS(=O)(=O)c4c(C)noc4C)cc3)CC2)c1	?	.	.
Cc1ccc2oc(-c3ccco3)nc2c1	.	25µM	/
Cc1ccc(N(C(=O)Cn2nnc(-c3ccc(C)o3)n2)C(C(=O)NC2CCCC2)c2ccco2)cc1 (stereo not drawn)	.	.	.
SMILES	GBA mod	FLuc inh	PK Bst
Cn1c(CN2CCCCC2)nc2cc(NC(=O)c3cccs3)ccc21	.	.	.
CC(=NC1CCCCC1)C1=C(O)c2ccccc2C1=O	/	7.94µM	/
CN1CCN(c2ncc3ncc(=O)n(CCC#N)c3n2)CC1	/	.[11.4 µM]	/
COc1ccc(-c2cc3nc4n(c(=O)c3s2)CCOC4)cc1	/	2µM	6.7
CC(=O)/C=C(\C)Nc1ccc(-c2cnc(-c3ccccc3)o2)cc1	/	10µM	/
CN(C)c1ccc(-c2cncnc2NCc2cccnc2)cc1	/	.[2.29 µM]	/
CC1CCCC(C)N1C(=O)c1cc(F)c(F)cc1Cl (stereo not drawn)	.	.	/
COc1cc(COc2cc(N)c(Cl)cc2C(=O)CCC2CCN(CCNS(C)(=O)=O)CC2)cc(OC)c1	/	.	/
Cc1ccc(S(=O)(=O)CCC(=O)OCC(=O)N2CC(=O)Nc3ccccc32)cc1	.	.	/
C[C@H]1COC(=O)[C@H]2CCCN2C(=O)[C@@H](C)COC(=O)[C@H]2CCCN2C1=O	/	.[11.4 µM]	/
COc1ccccc1CNC(=O)c1ccc(NS(=O)(=O)c2c(C)noc2C)cc1	?	.	.
CC(=O)Nc1sc2c(c1C#N)CCCCC2	.	.	.
COc1ccccc1OCc1ccc(C(=O)NC(C)(C)C)o1	.	.	.
COc1ccc(-c2noc(COc3ccccc3OC)n2)cc1OC	/	.	/
O=C(COC(=O)c1cccs1)NCc1ccc2c(c1)OCO2	.	.	.
CC(C)Cc1cc(C(=O)Nc2sc3c(c2C#N)CCCC3)no1	/	.	/
COc1cccc(Nc2ncc3nc(-c4ccccc4)c(=O)n(Cc4cccs4)c3n2)c1	/	.[11.4 µM]	/
CCOC(=O)c1cn2c3c(c(F)c(F)c(F)c3c1=O)SC(N1CCCC1)=N2	.	.	.
Cc1ccccc1-c1nc(-n2ccnc2)c2ccccc2n1	/	.[2.29 µM]	/
O=C(O)CSc1ncccc1[N+](=O)[O-]	/	.[11.4 µM]	/
CCCCCN=Cc1c(C)[nH]n(-c2nc3ccccc3s2)c1=O	/	7.9µM	/
COC(=O)c1ccc(CSc2nc3c(c(=O)n2-c2ccc(Br)cc2)SCC3)o1	4.94	.	.
O=C(Nc1ccc2c(c1)OCO2)c1cccc(Cl)c1	.	12.6µM	/
Cc1ccc(-c2nc3cc(C)ccc3o2)cc1	/	0.4µM	/
COC(=O)N1CCC2(CCN(Cc3ccc(C#N)cc3)CC2)CC1	/	.[11.4 µM]	/
SMILES	GBA mod	FLuc inh	PK Bst
CCOC(=O)c1[nH]c(C)c(C(=O)Nc2ccc3c(c2)OCCO3)c1C	.	.	.
CCOC(=O)C1CCCN(c2ncnc3c2[nH]c2cccc(OC)c23)C1 (stereo not drawn)	.	.	/
CCC(C)c1ccc2oc(-c3ccc(NC(=O)c4ncn[nH]4)cc3)nc2c1 (stereo not drawn)	.	?	.
Cc1cccc(NC(=O)Cn2nnc(-c3cccs3)n2)c1C	.	.	.
CCOC(=O)c1c(C)[nH]c(C(=O)COC(=O)CCC(=O)c2ccc3c(c2)OCCO3)c1C	11.4	.	.
O=C(N/N=C\c1cccc(O)c1)c1ccncc1	/	.[11.4 µM]	/

Source: PubChem (National Center for Advancing Translational Sciences (NCATS))
